RORgamma inh: qHTS for inhibitors of ROR gamma transcriptional activity. Nuclear receptor ROR-gamma (Mus musculus), P51450. Drosophila S2 Gal4-RORgamma UAS-luciferase reporter, 20 h. Potency, µM (series often up to 53.6 µM), most hits filed as inhibitors. 5.4% of 310,000 active. AID 2551, 2010; also: nearly all actives have a fitted effect of over 60% in size
Target sequence (P51450 whole entry, looked up, the tested form may be a part): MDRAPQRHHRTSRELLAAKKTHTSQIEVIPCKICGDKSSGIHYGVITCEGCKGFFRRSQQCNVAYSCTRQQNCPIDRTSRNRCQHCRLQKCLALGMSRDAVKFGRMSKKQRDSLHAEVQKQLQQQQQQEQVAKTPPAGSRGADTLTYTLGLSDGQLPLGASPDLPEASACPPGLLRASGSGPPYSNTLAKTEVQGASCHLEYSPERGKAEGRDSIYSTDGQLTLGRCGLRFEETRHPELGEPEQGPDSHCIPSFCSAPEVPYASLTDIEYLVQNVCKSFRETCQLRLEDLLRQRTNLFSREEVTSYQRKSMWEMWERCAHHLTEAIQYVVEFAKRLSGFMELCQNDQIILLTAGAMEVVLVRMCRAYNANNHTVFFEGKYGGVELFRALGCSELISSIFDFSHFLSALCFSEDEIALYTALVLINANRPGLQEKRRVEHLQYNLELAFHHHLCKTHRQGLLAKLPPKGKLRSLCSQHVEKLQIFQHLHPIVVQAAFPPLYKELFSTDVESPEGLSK
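Stably transfected Drosophila Schneider cells are the test system, with ROR gamma fused to Gal4 and luciferase under UAS control; luminescence is read after 20 hr of 700 uM copper sulfate induction at ambient temperature.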
S2 tox: Viability Counterscreen for Primary qHTS for Inhibitors of ATXN expression. 0.49% of 400,000 active. Potency, µM (doses to about 56.7 µM), actives largely listed as cytotoxic. S2 cells (HEK-293 line with an ATXN2-luciferase reporter) viability, CellTiter-Fluor protease fluorescence, 24 h; also: nearly all actives have a fitted effect of over 40% in size
ATXN2 expr inh: Primary qHTS for Inhibitors of ATXN expression; HEK-293 ATXN2-luciferase reporter, luminescence, 24 h; 0.72% of 360,000 active; Potency, µM (top dose mostly 57 µM), usual class: inhibitors; AID 1745845, 2022; also: nearly all actives have a fitted effect of over 55% in size
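ATXN2-luciferase reporter cells (luciferase flanked by upstream and downstream ATXN2 gene portions) were treated 24 h at 37 °C with compounds at up to 57 uM. SteadyGlo luminescence gave expression; GF-AFC fluorescence gave viability.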
HepG2 tox-1: qHTS for Inhibitors of TGF-b: Cytotox Counterscreen. HepG2 CAGA-GFP viability, ATP luminescence, 18 h. Potency, µM (titrated, usually from 46.1 µM), usual class: cytotoxic. 0.76% of 410,000 active
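HepG2 CAGA-GFP cells (1000/well, DMEM with 1% FBS) received compound, then TGF-beta at 500 pg/mL final, and were incubated 18 hours at 37 degrees C. Viability was read by CellTiter-Glo luminescence. Media-only wells were set as complete cell-killing and DMSO as no toxicity.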
TGFb inhibitor: qHTS for Inhibitors of TGF-b; HepG2 CAGA-GFP TGF-b/SMAD3 reporter, GFP fluorescence, 18 h; TGF-beta stimulated, 500 pg/mL final; Potency, µM (titrated, usually from 46.1 µM), usual class: inhibitors; 1.2% of 410,000 active; AID 588855, 2011; also: nearly all actives have a fitted effect of over 65% in size
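HEPG2 CAGA-GFP reporter cells (1000/well, DMEM with 1% FBS) received compounds, then recombinant TGF-beta at 500 pg/mL final for 18 hours at 37 degrees C. Per-cell GFP summed per well was normalised to unstimulated and stimulated DMSO controls before curve fitting.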
Gal4-VP16 FLuc: VP16 counterscreen qHTS for inhibitors of ROR gamma transcriptional activity; Drosophila S2 Gal4-VP16 UAS-luciferase, luminescence, 20 h; Potency, µM (titrated, usually from 53.6 µM), most hits filed as inhibitors; 3.5% of 310,000 active;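 also: Gal4-VP16 expression switched on by copper sulfate through the metallothionein promoter; nearly all actives have a fitted effect of over 50% in size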
TGFb CAGA inh: qHTS for Inhibitors of TGF-b: Confirmation of Cherry Picks; shares compounds with TGFb inhibitor; HepG2 CAGA-GFP TGF-b reporter, GFP fluorescence, 18 h; cells stimulated with TGF-beta, 500 pg/mL; Potency, µM (titrated, usually from 46.1 µM), hits mostly inhibitors; 63% of 1,600 active; AID 720534, 2013; also: nearly all actives have a fitted effect of over 65% in size
HepG2 tox-2: qHTS for Inhibitors of TGF-b: Cytotox Counterscreen for Cherry Picks | shares compounds with TGFb inhibitor | HepG2 CAGA-GFP viability, ATP luminescence, 18 h; cells stimulated with TGF-beta, 500 pg/mL | Potency, µM (titrated, usually from 46.1 µM), usual class: inhibitors | 27% of 1,600 active | AID 720535, 2013; also: nearly all actives have a fitted effect of over 70% in size
CCL64 TGFb inh: qHTS for Inhibitors of TGF-b: CCL64 Cells Orthogonal Assay for Cherry Picks. shares compounds with TGFb inhibitor. CCL64 CAGA-GFP reporter, TGF-b stimulated, GFP fluorescence, 18 h. 41% of 1,600 active. AID 720536, 2013. Potency, µM (top dose mostly 46.1 µM), most hits filed as inhibitors; also: nearly all actives have a fitted effect of over 65% in size
COP TGFb inh: qHTS for Inhibitors of TGF-b: Hit Validation in HepG2 Cells using COP promoter. Potency, µM (highest dose often 46.1 µM), hits mostly inhibitors. 3% of 1,600 active. HepG2 COP-GFP TGF-b reporter, GFP fluorescence, 18 h; cells stimulated by added recombinant TGF-beta. shares compounds with TGFb inhibitor; also: nearly all actives have a fitted effect of over 70% in size
Numbers stand for hits; – = inactive; ? = inconclusive; · = no result given. Hits are enriched below; roughly 6.3% of the tested compounds scored in any of these assays. Calls follow the shape of the dose curve; as a rule, active = well fitted curve in the direction sought with a large enough effect; inconclusive = small, poorly fitted or top-dose-only effect, or another doubt; inactive = no such curve, though single readings can be large; an effect the other way counts as inactive or inconclusive.

SMILES	RORgamma inh	S2 tox	ATXN2 expr inh	HepG2 tox-1	TGFb inhibitor	Gal4-VP16 FLuc	TGFb CAGA inh	HepG2 tox-2	CCL64 TGFb inh	COP TGFb inh
Cc1ccc(C(=O)CSc2cc(C)nc(SCC(=O)c3ccccc3)n2)cc1	–	?	–	–	?	–	?	–	–	–
COc1ccc(NC(=O)c2nc[nH]c2C(=O)NCc2ccccc2)cc1	·	–	–	–	–	·	·	·	·	·
S=C(Nc1ccc(Br)cc1)NC1CCCCC1	7.9µM	–	–	–	10µM	18µM	?	?	?	–
CCN(CC)C(=O)Cn1cnc2sc(C(=O)N3CCN(c4ccc(OC)cc4)CC3)c(C)c2c1=O	–	–	–	–	–	–	·	·	·	·
Cc1ccc(-c2n[nH]c(=S)n2/N=C/C=C\c2ccccc2[N+](=O)[O-])cc1	?	–	–	–	–	–	·	·	·	·
O=C1NC[C@H](c2ccccc2)OC(=O)[C@@H](Cc2ccc(F)cc2)CC/C=C/C[C@H]1CC(=O)N(CCO)Cc1ccccc1	·	11µM	14µM	·	11µM	·	21µM	·	?	–
Cc1cccc(C2(c3cccc(C)c3)CC2C(=O)Nc2ccc([N+](=O)[O-])cc2O)c1 (configuration not stated)	–	18µM	?	11µM	7.9µM	11µM	6.5µM	12µM	7.3µM	–
COc1ccc(/C=C2\SC(=S)N(CCCCCC(=O)Nc3cc(C)on3)C2=O)cc1OC	–	–	–	–	–	–	·	·	·	·
Cc1cccc(/C=C/C(=O)c2ccc([N+](=O)[O-])o2)c1	·	10µM	10µM	10µM	2.2µM	·	3.3µM	5.2µM	2.1µM	?
O=C(Nc1ccc([N+](=O)[O-])cc1)Nc1ccc(OC(F)F)c(Cl)c1	?	·	13µM	13µM	4.5µM	13µM	13µM	5.8µM	3.7µM	?
O=C(O)c1ccc(NC(=S)NC(=O)c2ccc(-c3ccccc3)cc2)cc1	–	–	–	–	–	–	·	·	·	·
CCOc1ccccc1CNC(=O)c1ccc(Sc2ccc(Cl)cc2)c(NC(C)=O)c1	–	–	–	–	?	–	?	–	?	–
COc1cc2oc(=O)cc(-c3ccc(-c4ccc(O)cc4)cc3)c2c(OC)c1OC	–	?	?	–	11.2µM	?	18.4µM	?	?	–
O=C(Nc1cccc(Cl)c1)Nc1csc([N+](=O)[O-])c1	–	?	?	10µM	?	?	10µM	16µM	9.2µM	–
CCCCNC(=S)Nc1ccc(SC(F)F)cc1	–	–	–	–	?	–	·	·	·	·

High-throughput results from PubChem BioAssay.
